A1 inhib: blocks A1 activity | caspase activation, % (test concentration not listed) | 0.51% of 21,000 active | MEF A1-2A-BIM cells, caspase-Glo luminescence, 3 h; percent of clofoctol signal, DMSO as zero;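 active = most replicate scores above 10, or exactly half above 10 with mean activity above 10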;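 also: effector caspase 3 and 7 activity cleaving a DEVD luciferin substrate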
* marks the source's active call; other numbers are inactive results. Shown is part of a subset that was picked to be rich in hits.

SMILES	A1 inhib
Cc1noc(C)c1NC(=O)Nc1ccc2c(c1)C(=O)N([C@H](C)CO)C[C@H](C)[C@@H](CN(C)C)O2	0
C=C(C)COc1ccc(/C=C(/NC(=O)c2ccccc2)C(=O)O)cc1OC	0
Cc1nc(NCCc2ccccc2)c2c3c(sc2n1)CCCC3	0
CC1=C(c2ccc(C)cc2)S(=O)(=O)NC1=NC1CCN(Cc2ccccc2)CC1	9.6*
COc1cccc2c1C(=O)c1c(O)c3c(c(O)c1C2=O)C[C@@](O)(C(=O)CO)C[C@@H]3OC1CC(N)C(O)C(C)O1 (some centres undefined)	15*
CCOC(=O)N1CCN(C(=O)c2cccn3c(=O)c4cc5ccccc5cc4nc23)CC1	-1
CCCNC(=O)c1cc2c(s1)CS(=O)(=O)C2	1
Cn1c2ccccc2c2c3c(c4c5ccccc5n(CCC#N)c4c21)CNC3=O	28*
O=c1cc(N2CCOCC2)oc2c(-c3ccccc3)cccc12	11*
Cc1cc(C)c(C#N)c(SCSCc2ccccc2)n1	-1
CCC(Sc1nc2cc3c(cc2c(=O)n1Cc1ccco1)OCO3)C(=O)Nc1ccccc1OC (centres undefined)	-1
Cc1cc(C)cc(NC(=O)c2ccc3c(c2)NC(=O)c2ccccc2S3)c1	3
Cc1ccc(-n2nc(C)c3c(C)c(CCC(=O)NCc4cccs4)c(C)nc32)cc1	1
Cc1sc2nc(SCCC(C)C)nc(N)c2c1C	0
CNC[C@@H]1Oc2ccc(NC(=O)Nc3c(C)noc3C)cc2C(=O)N([C@H](C)CO)C[C@H]1C	16*
Cc1ccc(S(=O)(=O)N[C@@H](Cc2ccccc2)C(=O)CCl)cc1	16*
CCc1ccccc1NC(=O)C(CC)n1nc(C)n2c(cc3cc(C)ccc32)c1=O (centres undefined)	0
Cc1[nH]c2ccccc2c1Sc1ccccc1	11*
Cc1ccc(C(=O)Nc2sc3c(c2C(=O)N(C)C)CCCCC3)cc1	0
Cc1ccc(C(=O)OCC2OC(O)C(O)C2OC(=O)c2ccc(C)cc2)cc1 (centres undefined)	0
Nc1cccc(-c2cc3c(Oc4cccc(O)c4)ncnc3[nH]2)c1	23*
C=CCn1cc(/C=C2/NC(=O)N(c3ccccc3)C2=O)c2ccccc21	2
Cc1c2c(nc3c(C(=O)NC4CCCC(C)C4C)cnn13)CCCC2 (centres undefined)	1
O=C(NCCc1ccccc1)c1cc(-c2ccccc2)nc2ccccc12	1
Cc1cc(NC(=O)c2ccc3c(c2)NC(=O)c2ccccc2S3)ccc1Br	15*
SMILES	A1 inhib
Cc1ccc(NC(=O)CSc2nc3c(sc4ccccc43)c(=O)n2CC2CCCO2)cc1C (centres undefined)	33*
Cc1cccc(NC(=O)CSC2=C(C#N)C(c3ccco3)C3=C(CCCC3=O)N2)c1 (centres undefined)	0
CCOc1ccc(NC(=O)c2cc3ccccc3o2)cc1	-1
Cn1c2ccccc2c2cnn(CC(=O)O)c(=O)c21	0
COc1cc2c(cc1OC)C1C(C)C(=O)C3=C(CSCC3=O)N1CC2 (centres undefined)	0
Cc1c(C(=O)N(C)C)sc2c1c(=O)n(-c1ccccc1C(F)(F)F)c(=O)n2CC(N)=O	0
CCn1c(-c2ccc(F)cc2)csc1=Nc1ccc(C)cc1	1
COc1ccc(-c2cc(C(=O)NCc3cccc(OC)c3)c3ccccc3n2)cc1	0
CN(C)CCNC(=O)c1cc2c(s1)-c1ccc(Cl)cc1SC2	39*
CN1CCN(CCNC(=O)Cn2cccc2C(=O)c2ccccc2)CC1	0
CC1=C(C(=O)Nc2ccc(F)cc2)C(c2ccc(F)cc2)C2=C(CC(c3ccccc3)CC2=O)N1 (centres undefined)	3
COc1ccc(-c2nsc(SCC(=O)c3ccc(Cl)cc3)n2)cc1	-1
CCN(CC)C(=O)CSc1nc(N)c(C#N)c(CC(C)C)c1C#N	1
O=C(CCc1ccccc1)Nc1ccc(-c2nc3ccccc3o2)cc1	-3
O=C(CN1C(=O)/C(=C/c2ccccc2F)Sc2ccccc21)N1CCN(c2ccc(F)cc2)CC1	1
CCc1c(C(=O)OC)nnn1-c1nonc1N	-1
CC(=O)Nc1cc(C(=O)NCCN(C)C)ccc1Sc1ccc(Cl)cc1	0
CCC(C)C(=O)N1CCN(c2cccc(Cl)c2)CC1 (centres undefined)	1
Cc1cc(C)c(C#N)c(SCc2ccccc2)n1	0
CCCC(=O)N1CCc2cc(OC)c(OC)cc2C1COc1ccc(OC)cc1 (centres undefined)	0
CCc1cc(C)cc(OCCn2cc(C=C3C(=O)NC(=O)NC3=O)c3ccccc32)c1	39*
c1ccc2[nH]c(CSCCC3CCCCC3)nc2c1	-2
CCCCn1c(SCC(=O)NCc2ccccc2)nc2c(sc3ccccc32)c1=O	0
CN1CCN(S(=O)(=O)c2ccc(Br)cc2)CC1	0
O=C1c2ccccc2C(=O)C1c1cc(Cl)cc(Cl)c1	-5
SMILES	A1 inhib
O=C(CSc1nc2ccccc2c(=O)n1Cc1ccco1)c1ccccc1	0
Cc1ccc(NC(=O)CSc2nc3ccccc3c(=O)n2CC2COc3ccccc3O2)cc1 (centres undefined)	-1
Cc1ccc(Sc2c(CS(=O)(=O)c3ccccc3)[nH]c3ccccc23)cc1	1
O=c1cc(N2CCOCC2)oc2c1ccc1ccccc12	2
CCN(C(=O)CSc1nc2nc(C)c(Cc3cc(C)ccc3C)c(C)n2n1)c1cccc(C)c1	0
CC(=O)N(CCc1ccccc1)C1CC(=O)N(c2ccccc2)C1=O (centres undefined)	1
Cn1c(C(=O)N2CCCC2)cc2c(=O)n3ccccc3nc21	-1
Cc1nn(-c2ccccc2)c2sc(C(=O)NC(=S)NC3CCSC3=O)cc12 (centres undefined)	0
CCN(CC)C(=S)Oc1ccc(C(=O)Nc2cccc3ccccc23)cc1	2
COC(=O)CN1C(=O)S/C(=C/c2ccc(-c3ccc(C(=O)O)cc3)o2)C1=O	-1
Cc1cc(C)c(-n2c(SCC(=O)Nc3ccccc3Cl)n[nH]c2=O)c(C)c1	0
CCC(Sc1nc2cc3c(cc2c(=O)n1Cc1ccco1)OCO3)C(=O)NCc1ccc(C)cc1 (centres undefined)	15*
CCc1ccc(OCCCn2cc(/C=C3/C(=N)N4C=CSC4=NC3=O)c3ccccc32)cc1	0
Cc1cc2c(cc(C(=O)NCc3ccc(Cl)cc3)n2Cc2ccc(Cl)cc2)o1	-1
O=C(/C=C/Oc1ccc(Cl)cc1)c1ccc(Br)cc1	11*
CCOC(=O)Cn1cc(/C=C2\C(=O)NC(=O)N(c3ccc(F)cc3)C2=O)c2ccccc21	0
CCc1ccccc1Oc1coc2cc(OC(=O)c3ccccc3F)ccc2c1=O	0
COc1cc2ncnc(Nc3cccc(Cl)c3)c2cc1OC	3
CC(C)(C)C(=O)NCC(c1cccnc1)N1CCN(c2ccccc2)CC1 (centres undefined)	1
O=C(CCC1CCCCC1)Nc1ccc(S(=O)(=O)Nc2ncccn2)cc1	0
Cc1ccc(-n2nc(C(F)(F)F)cc2-c2cccs2)cc1	0
COc1ccc(-c2nc(CNS(=O)(=O)N(C)C)cs2)cc1	0
Cc1ccc(-c2nsc(SCC(=O)c3ccc(Cl)cc3)n2)cc1	0
CC(C)c1ccccc1Oc1coc2cc(OCC(=O)NC3CCCCC3)ccc2c1=O	0
Cc1ccc(S(=O)(=O)c2ccc(-c3ccccc3)cc2)cc1	-1

Compound activity deposited in PubChem by Broad Institute.
